According to PubChem BioAssay AID1566 (Sanford-Burnham Center for Chemical Genomics, 2009):
In all, about 290,000 compounds went through this assay and about 1,800 (0.62%) were called active. Only a selection was taken, and actives are over-represented in it overall. A number with no mark means an inactive call. Rule as the data show it: active = inhibition above about 50%; inactive = the rest.

Assay: NOD2 signaling inhibitors, cell-based, luminescence, uHTS, HEK293 (AID 1566)
Details: HEK293 NOD2/NF-kB luciferase reporter, at 4 µM, stronger effect = higher value

SMILES	inhibition
Cc1cc(C(=O)COc2cccnc2[N+](=O)[O-])c(C)n1-c1ccccc1	20.6%
OC(c1cccc(Cl)c1)c1nccc2ccccc12 (configuration not stated)	2.5%
COc1cc(SC)ccc1C(=O)Nc1nc(C)cc(C)n1	10.5%
Cc1cccc(C(=O)NC(=S)Nc2ccc3[nH]c(=O)[nH]c3c2)c1	-10.1%
Cc1occc1-c1nnc(SCC(=O)NCC2CCCO2)n1C (configuration not stated)	8.4%
CN1CCN(C(=S)c2cn(Cc3ccccc3F)c3ccccc23)CC1	2.8%
COc1cc(SC)ccc1C(=O)Nc1nc(C)cs1	72.2% (active)
Cc1ccc(OCC(=O)NCCCNC(=O)c2ccc(C)nc2)cc1	7.3%
CC[n+]1c(/C=C/c2ccc(OC)c(OC)c2)ccc2ccccc21	-117%
Nc1cc(=O)[nH]c(SCC(=O)Nc2cccc([N+](=O)[O-])c2)n1	0.5%
O=S(=O)(c1ccccc1)N1CCC(O)(CSc2ccc(Cl)cc2)CC1	56.9% (active)
COc1ccccc1NC(=O)c1cc2n(n1)C(C(F)(F)F)CC(c1ccc3c(c1)OCO3)N2 (configuration not stated)	35.9%
COC(=O)C(Cc1ccc(O)cc1)NC(=O)C(C)NC(=O)c1ccc(C(C)(C)C)cc1 (configuration not stated)	-9.1%
Cc1cccc(N2CCN(C(=O)C3CCCCC3)CC2)c1C	-34.8%
CC(C)(C)c1ccc(-n2ncc3c2CCCC3NC(=O)CN2CCCC2=O)cc1 (configuration not stated)	35.8%
CCCCN1C(C)=CC(=C2C(=O)c3ccccc3C2=O)C=C1C	-61.1%
CC1(c2ccccc2)NC(=O)N(CC(=O)Nc2nnc(C3CC3)s2)C1=O (configuration not stated)	-9.7%
CC(NC(=O)CSc1nc2ccccc2n1CCC#N)c1ccc(F)cc1 (configuration not stated)	19.2%
Cc1ccccc1-c1cn(-c2ccccc2)c(=S)[nH]1	-47.3%
Cc1csc2c(N3CCN(C(=O)Nc4ccc(OC(F)(F)F)cc4)CC3)ncnc12	10.4%
O=C(COc1ccccc1)Nc1cc(C(F)(F)F)ccc1N1CCCC1	24.5%
COc1ccc(/C=C2\SC(=S)N(CCC(=O)NC3C=CS(=O)(=O)C3)C2=O)cc1 (configuration not stated)	11.8%
Cc1ccc(S(=O)(=O)N(CC(=O)NCCSCc2ccco2)c2ccc(F)cc2)cc1	-2.2%
Cc1cc(C=C2C(=O)c3ccccc3C2=O)c(C)n1-c1ccccc1	5.9%
CNC(=O)COC(=O)c1c2c(nc3ccccc13)CCC2	4.8%
CC(C)[C@H](NC(=O)OC(C)(C)C)C(=O)N/N=C/c1cccc2nccnc12	10.5%
CN(C(=O)COc1ccccc1C(=O)NCCc1ccccc1)c1ccccc1	-25.8%
